Common to all, as to test: NCI-60 one-dose screen, 48 h (100 = growth as untreated, 0 = no growth, -100 = all killed)
In one assay the test system is NCI-H23 lung. The note with it: 10 µM unless noted.
The next assay has as its system HOP-62 NSCLC. The settings on record: 10 µM unless noted.
For the next assay, the system named is NCI-H460 lung. The settings on record: 10 µM unless noted.
A further assay has as its system A549/ATCC NSCLC. The note with it: 10 µM unless noted.
For another assay, the system named is K-562 leukemia. The settings on record: 10 µM unless noted.
Another assay concerns RXF 393 renal. The settings on record: 10 µM unless noted.
For a further assay, the system named is SF-295 CNS. The settings on record: 10 µM unless noted.
Another assay deals with UACC-257 melanoma. The note with it: 10 µM unless noted.
The subject of the next assay is U251 CNS. The note with it: 10 µM unless noted.
Another assay relates to LOX IMVI melanoma. The settings on record: 10 µM unless noted.
The subject of the next assay is SK-MEL-28 melanoma. The note with it: 10 µM unless noted.
For another assay, the system named is SK-MEL-2 melanoma. The note with it: 10 µM unless noted.
A further assay relates to UO-31 renal. The settings on record: 10 µM unless noted.
The test system of a further assay is TK-10 renal. The settings on record: 10 µM unless noted.
A further assay deals with A498 renal. The note with it: 10 µM unless noted.
The next assay deals with HL-60(TB) leukemia. The note with it: 10 µM unless noted.
The next assay has as its system SR leukemia. The note with it: 10 µM.
The test system of the next assay is OVCAR-4 ovarian. The note with it: 10 µM unless noted.
The next assay relates to HCC-2998 colon. The note with it: 10 µM unless noted.
For another assay, the system named is BT-549 breast. The settings on record: 10 µM.

This is part of a sample that, as a whole, favours compounds with a hit. Of some 83,000 tested, about 20% had one in any assay.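 The endpoint reported here, percent growth, reads 100 for growth as untreated, 0 for no net growth and -100 for all cells dead.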 Values without a mark were called inactive. Activity calls are given as the source filed them. How the source made its calls: active means growth percent below 10; inactive means the rest.

The record followed here is PubChem BioAssay (NCI).

`C#CC1(O)CCC2(C)C(CCC3C4CCC(=O)C4(C)CCC32)C1` (stereo unspecified): the growth with NCI-H23 lung is 97.3%; in the assay on HOP-62 NSCLC it was 94.3%; with NCI-H460 lung it was 102%; with A549/ATCC NSCLC it was 92%; in the assay on K-562 leukemia, 92.6%; with RXF 393 renal it was 110%. Further, the growth in the assay on SF-295 CNS was 94.1%; in the assay with UACC-257 melanoma, 93.9%; with U251 CNS it was 93.9%; in the assay with LOX IMVI melanoma, 96.6%; in the assay with SK-MEL-28 melanoma, 105%; with SK-MEL-2 melanoma, 92%. For the same molecule, the growth with UO-31 renal was 86.8%; in the assay on TK-10 renal, 91.7%; in the assay with A498 renal, 98.2%; with HL-60(TB) leukemia, 93.5%; with SR leukemia, 94.5%; in the assay on OVCAR-4 ovarian, 95.8%. Besides, the growth in the assay with HCC-2998 colon was 106%.
Take `c1ccc(-c2ccc3ccccc3[o+]2)cc1`: the growth in the assay with NCI-H23 lung was 84.4%; with HOP-62 NSCLC, 96.2%; in the assay with NCI-H460 lung, 97.2%; with A549/ATCC NSCLC, 90.8%; in the assay on K-562 leukemia it was 101%; in the assay with RXF 393 renal, 97.4%. Further, the growth in the assay on SF-295 CNS was 104%; in the assay on UACC-257 melanoma, 98%; in the assay on U251 CNS, 93.4%; in the assay with LOX IMVI melanoma, 82.2%; in the assay with SK-MEL-28 melanoma, 111%; with SK-MEL-2 melanoma, 88.8%. In addition, the growth in the assay with UO-31 renal is 73.5%; with TK-10 renal, 139%; with A498 renal, 109%; in the assay on HL-60(TB) leukemia, 89.7%; with SR leukemia, 84.5%; with OVCAR-4 ovarian, 90.5%. Besides, in the assay with HCC-2998 colon, the growth was 108%.
Regarding `C/C(=C\c1cc(C(F)(F)F)n(-c2ccc(N)cc2)n1)[C@@H]1C[C@@H]2O[C@]2(C)CCC[C@H](C)[C@H](O)[C@@H](C)C(=O)C(C)(C)[C@@H](O)CC(=O)O1`, the growth is 24.4% in the assay on NCI-H23 lung; 19.2% in the assay on HOP-62 NSCLC; 3.04% (active) with NCI-H460 lung; 1.71% (active) in the assay with A549/ATCC NSCLC; 6.37% (active) in the assay on K-562 leukemia; -8.53% (active) in the assay on RXF 393 renal. In addition, the growth was 2.01% (active) in the assay on SF-295 CNS; 26.6% in the assay with UACC-257 melanoma; 3.19% (active) with U251 CNS; 4.2% (active) in the assay with LOX IMVI melanoma; 39.1% in the assay on SK-MEL-28 melanoma; 26.6% in the assay on UO-31 renal. In addition, the growth in the assay on A498 renal is -0.114% (active); with HL-60(TB) leukemia, 0.265% (active); with SR leukemia it was -16.4% (active); with OVCAR-4 ovarian, 44.7%; in the assay with BT-549 breast, -2.85% (active); in the assay on HCC-2998 colon, 8.18% (active).
Take `O=C(O)c1[nH]c(=O)[nH]c(=O)c1F`: the growth with NCI-H23 lung was 93%; with HOP-62 NSCLC, 124%; in the assay on NCI-H460 lung it was 47.9%; in the assay on A549/ATCC NSCLC, 90.1%; with K-562 leukemia, 107%; in the assay with RXF 393 renal it was 103%. Moreover, the growth in the assay on SF-295 CNS is 89.2%; in the assay with UACC-257 melanoma, 103%; in the assay with U251 CNS, 87.2%; in the assay with LOX IMVI melanoma, 84.6%; with SK-MEL-28 melanoma, 94.7%; in the assay with SK-MEL-2 melanoma, 110%. In addition, the growth with UO-31 renal is 65.9%; with TK-10 renal it was 78.6%; with A498 renal, 82.5%; in the assay on HL-60(TB) leukemia, 117%; in the assay with SR leukemia, 91.7%; with OVCAR-4 ovarian, 112%. Also, the growth with BT-549 breast is 111%; in the assay with HCC-2998 colon it was 64.9%.
`c1ccc([As]=[As]c2ccccc2)cc1` (stereo unspecified): the growth in the assay with NCI-H23 lung was -37.2% (active); in the assay on HOP-62 NSCLC, -54.4% (active); in the assay with NCI-H460 lung, -45.2% (active); with A549/ATCC NSCLC, -22.8% (active); in the assay with K-562 leukemia, -60.2% (active); with RXF 393 renal, -80.3% (active). In addition, the growth in the assay with SF-295 CNS was 43.8%; in the assay on UACC-257 melanoma, -71.4% (active); in the assay on U251 CNS, -98.7% (active); with LOX IMVI melanoma, -74.5% (active); in the assay on SK-MEL-28 melanoma it was -25.5% (active); in the assay on UO-31 renal it was -96% (active). In addition, the growth in the assay on TK-10 renal is -86% (active); in the assay with A498 renal, -48.5% (active); with HL-60(TB) leukemia, -50.4% (active); with SR leukemia it was -47.5% (active); in the assay on OVCAR-4 ovarian it was 7.07% (active); in the assay with BT-549 breast, -96.5% (active). The growth with HCC-2998 colon was 0.927% (active).
For `CN(Cc1cccnc1)N=O`, the growth was 96.3% in the assay with NCI-H23 lung; 93.1% in the assay on HOP-62 NSCLC; 103% in the assay with NCI-H460 lung; 94.5% with A549/ATCC NSCLC; 104% in the assay with K-562 leukemia; 104% with RXF 393 renal. In addition, the growth with SF-295 CNS is 102%; in the assay on UACC-257 melanoma, 95.7%; with U251 CNS, 97.1%; with LOX IMVI melanoma, 93.5%; in the assay on SK-MEL-28 melanoma, 108%; in the assay on SK-MEL-2 melanoma, 89%. Moreover, the growth is 84.7% in the assay on UO-31 renal; 91.6% in the assay on TK-10 renal; 104% with A498 renal; 97.6% with HL-60(TB) leukemia; 98.4% with SR leukemia; 102% with OVCAR-4 ovarian. In the assay on HCC-2998 colon, the growth was 112%.
Take `NCCc1cc(O)c(O)cc1O`: the growth in the assay with NCI-H23 lung was 100%; in the assay with HOP-62 NSCLC it was 105%; in the assay on NCI-H460 lung, 112%; in the assay with A549/ATCC NSCLC it was 100%; in the assay on K-562 leukemia, 102%; in the assay on RXF 393 renal it was 113%. The growth with SF-295 CNS was 106%; in the assay with UACC-257 melanoma it was 102%; in the assay on U251 CNS, 95.4%; in the assay on LOX IMVI melanoma, 101%; in the assay with SK-MEL-28 melanoma, 114%; with SK-MEL-2 melanoma, 101%. Besides, the growth with TK-10 renal is 95.3%; with A498 renal it was 122%; with HL-60(TB) leukemia, 103%; in the assay on SR leukemia it was 98%; with OVCAR-4 ovarian, 99.5%; in the assay on BT-549 breast it was 90.9%. The growth with HCC-2998 colon was 103%.
`CC(=O)O[C@H]1CCC2C3CCC4=C/C(=N/O)CCC4(C)C3CCC21C` (stereo partly specified): the growth in the assay with NCI-H23 lung was 90%; with HOP-62 NSCLC it was 93.4%; with NCI-H460 lung, 89.6%; with A549/ATCC NSCLC, 99.7%; in the assay with K-562 leukemia, 45.9%; in the assay with RXF 393 renal, 102%. Further, the growth in the assay with UACC-257 melanoma was 114%; in the assay with U251 CNS it was 83.3%; in the assay with LOX IMVI melanoma, 93%; in the assay on SK-MEL-28 melanoma, 103%; with SK-MEL-2 melanoma, 85.4%; with UO-31 renal, 65.1%. The growth in the assay on TK-10 renal was 103%; in the assay on A498 renal, 53.1%; in the assay with HL-60(TB) leukemia, 23.1%; with SR leukemia it was 36.7%; with BT-549 breast, 84.9%; in the assay on HCC-2998 colon it was 83.9%.
